mHTT-CaM PPI inh: mHTT-calmodulin interaction abrogation. AlphaScreen His-mHTT/GST-CaM binding, luminescence. 3.6% of 190,000 active. inhibition, % at 15 µM;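 note: 0% = both proteins with DMSO and 100% = one protein alone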
Pf apPOL inh: Pf-apPOL DNA polymerase inhibition. 0.25% of 210,000 active. Recombinant Pf-apPOL, molecular beacon fluorescence, 1.5 h. inhibition, % at 10 µM. AID 1794808
* = called active by the depositor; . = no result given; ! = not confirmed by another sample. This excerpt belongs to a sample that is enriched for hits. Cut-off read from the data, not from the text of the source: active = inhibition above about 50%; inactive = the rest.

SMILES	mHTT-CaM PPI inh	Pf apPOL inh
COc1ccc2[nH]cc(CCN3CC(C(=O)Nc4ccc5c(c4)CCC5)CC3=O)c2c1 (stereo not given)	61.3*	-3.6
O=C1C(=Cc2c[nH]c3ccccc23)C(=O)c2ccccc21	57.0*!	-0.1
O=C(CSc1cn(Cc2cccc(F)c2)c2ccccc12)N1CCOCC1	20.0	-6.8
O=C(c1ccc2c(c1)C1C=CCC1C(c1ccc([N+](=O)[O-])cc1)N2)N1CCCCCC1 (stereo not given)	95.5*	-1.7
Cc1cccc(CN2CCCC(C(=O)N3CCCCCC3)C2)c1 (stereo not given)	1.1	-2.1
N#CC(=C(O)CCCN1C(=O)c2ccccc2C1=O)c1nc2ccccc2[nH]1	-0.6	-14.8
CC(=O)COc1ccc2c(c1)OC(=CC=Cc1ccccc1)C2=O	87.7*	7.1
O=C(c1csc(Nc2ccccc2)n1)N1CCN(c2ccccc2F)CC1	80.3*	-3.0
CN1CCN(CCNC(=O)c2cc3n(n2)CCCN(Cc2ccc(F)cc2)C3=O)CC1	-4.5	-0.1
COc1ccc(S(=O)(=O)N2CC3CN(C(=O)Cc4cccc(F)c4)CC(C2)O3)cc1	1.2	-0.8
COc1ccccc1Nc1nc(-c2ccccc2)cs1	18.1	-1.2
Cc1ccc(S(=O)(=O)N2CCc3nc(NC(=O)C4CCC4)sc3C2)cc1	-0.1	0.3
CCC(=O)Nc1ccc(NC(=O)COc2cccc(C)c2)cc1	-2.3	-2.8
Cn1nc(-c2nc(Cc3ccccc3)no2)c2c1CCN(C(=O)Cc1cccs1)C2	33.4	-1.8
COc1ccc(-c2cc3c(c4c2ccn4C)C2CCC3C2)cc1F (stereo not given)	46.6	-2.9
CN(CC(O)COCc1ccccc1)C1CCCCC1 (stereo not given)	-4.1	-3.9
CN(CC(=O)Nc1nc(-c2ccco2)cs1)c1nc2ccccc2s1	77.0*	16.3
O=C(O)c1cc2ncc(Br)cn2n1	4.2	68.6*
CC1(C)C(=S)Nc2ccccc21	.	-7.6
Cc1ccc(-c2cc(C(=O)N3CCN(c4ccccn4)CC3)c(C)[nH]2)cc1	77.4*	-1.9
O=C1C[C@H]2C=CCc3cccc(c32)CN1Cc1ccc(F)cc1	32.5	-7.6
CCn1c(=O)c(NCc2cc(F)ccc2F)nc2ccncc21	-1.8	-1.8
O=C1OC(c2cccc(I)c2)=N/C1=C\c1ccc(F)cc1	6.0	-4.8
COc1ccc(N2C(=O)c3ccc(Oc4ccc(N)cc4)cc3C2=O)cc1OC	5.0	1.6
COc1ccc(NC(=O)CC2CCC2)cc1	-6.1	5.2
SMILES	mHTT-CaM PPI inh	Pf apPOL inh
Cc1[nH]c2ccccc2c(=O)c1CCC(=O)O	-3.7	3.4
CC1c2cccn2CCN1C(=O)Nc1ccc(F)cc1F (stereo not given)	9.6	-12.1
Cc1ccccc1-n1nc2c(c1NC(=O)c1ccco1)CSC2	38.0	-2.1
CCOC(=O)C(C#N)=Cc1ccc(-c2nccs2)cc1C(C)(C)C	.	-1.0
O=C(Nc1c2c(nn1-c1cccc(Cl)c1)CSC2)c1c(F)cccc1F	23.0	-4.8
CCn1cc(Cl)c(C(=O)Nc2ccc(N(C)C(C)=O)cc2)n1	-3.0	-1.5
Cc1ccc(NC(=O)C2CC(=O)N(CCc3c[nH]c4ccc(F)cc34)C2)c(C)c1 (stereo not given)	8.2	-2.4
CC(NC(=O)CC1Sc2ccccc2NC1=O)C(C)(C)C (stereo not given)	-11.8	1.9
CC(C)N1C/C(=C\c2cccs2)C(=O)/C(=C/c2cccs2)C1	54.0*!	4.9
O=C1C(NS(=O)(=O)c2ccccc2)=CC(=NS(=O)(=O)c2ccc(F)cc2)c2ccccc21	5.0	-4.9
O=S(=O)(N(Cc1ccccc1)[C@H](CO)Cc1ccccc1)N(Cc1ccccc1)[C@H](CO)Cc1ccccc1	0.5	-1.5
COc1ccc(N2C(c3ccsc3)=Cc3cc4c(cc3C2c2c[nH]c3ccccc23)OCO4)cc1 (stereo not given)	70.5*	-8.6
COc1cccc(NC(=O)Nc2ccccc2NC(=O)c2ccsc2)c1	-5.7	-1.4
Cc1ccc([C@H]2C[C@H](O)[C@@H](n3cc(C4CC4)nn3)CN2CC2CCCCC2)cc1	86.5*	-1.0
CCOc1ccccc1N1CCN(S(C)(=O)=O)CC1	-4.5	-1.2
O=C(c1cccs1)N1CCCC(c2ccnc(-c3ccccc3)n2)C1 (stereo not given)	95.3*	-6.5
Cc1ccc(C(=O)O)cc1-c1ccc(/C=C/[N+](=O)[O-])o1	30.0	7.6
C=CCNC(=O)c1c[nH]c2ccc(S(=O)(=O)N(C)c3ccc(Br)cc3)cc2c1=O	55.0*	-5.8
O=C(c1cn2c(n1)COCC2)N1CCC(Cc2ccccc2)CC1	35.5	-5.2
COc1ccc(CNc2ccc3c(c2)OCO3)cc1Br	95.7*	-4.7
CCOc1ccc(NC2=C(N3CCCCC3)C(=O)c3ccccc3C2=O)cc1	95.8*	7.7
O=C(CSc1nnc(-c2ccco2)c(-c2ccco2)n1)N1CCc2ccccc2C1	93.0*	0.6
COc1cccc(C2=N/C(=C\c3ccc([N+](=O)[O-])cc3)C(=O)O2)c1	0.0	-3.6
COc1ccccc1NC(=O)N1CCN(C2=CC3=NC(C)CN3C=N2)CC1 (stereo not given)	3.9	-0.1
O=[N+]([O-])c1ccccc1-c1ccc(CN2CCN(Cc3ccccc3)CC2)o1	20.4	8.2
SMILES	mHTT-CaM PPI inh	Pf apPOL inh
Cc1cc(C)c(NC(=O)OCc2cccc3cccnc23)c(C)c1	100.3*	-8.8
O=C(Nc1nnc(C2CC(=O)N(c3ccc(Cl)cc3)C2)o1)c1ccc(F)cc1 (stereo not given)	15.8	-1.5
CCNC(=O)C1CCN(c2ccc(C)cc2C)C1=O (stereo not given)	-5.7	-3.6
O=[N+]([O-])c1cccc(C2NCCC3(O)CCCCC23)c1 (stereo not given)	-13.3	0.4
COc1ccc(/C=C2\SC(=Nc3cc(C)cc(C)c3)NC2=O)cc1	19.0	-0.7
COc1ccc(C=C2Oc3c(ccc4c3CN(Cc3cccnc3)CO4)C2=O)c(OC)c1	17.8	-5.0
C=CCNC(=O)c1oc2ccc(S(=O)(=O)N3CC(C)CC(C)C3)cc2c1C (stereo not given)	77.0*	-14.5
O=c1c(-c2ccccc2)c1-c1ccccc1	.	-13.6
O=C(NC(N1CCCCC1)C(Cl)(Cl)Cl)c1cccc(Cl)c1 (stereo not given)	-29.0	-2.1
COc1ccc(NC(=O)CSc2ncccn2)cc1	-2.4	2.1
CCC(CC)C(=O)Nc1c2c(nn1C(C)(C)C)CS(=O)(=O)C2	-2.0	-2.6
N#CC1=C(N)n2c(s/c(=C\c3ccco3)c2=O)=C(C#N)C1c1ccco1 (stereo not given)	46.0	-3.9
C=CCN1N=C(NC(=O)c2cccc(Br)c2)SC=C1c1ccccc1	55.0*	-10.8
O=C1NC(=S)SC1=Cc1ccc(Sc2ccc(Cl)cc2)c([N+](=O)[O-])c1	.	69.4*
O=C(NCCC1=CCCCC1)C(=O)Nc1cc(Cl)cc(Cl)c1	-0.9	0.2
Cc1ccc(NC(=O)CCCn2nc(C)c([N+](=O)[O-])c2C)cc1C	2.0	-12.3
CCC1=NN(C(=O)c2ccccc2O)C(O)(c2ccc(Br)cc2)C1 (stereo not given)	91.0*	-2.5
Cc1[nH]nc2c1C(c1ccccc1)C(C#N)=C(N)O2 (stereo not given)	.	0.2
O=C(c1ccccc1)N1CCC2(CC1)NC(=O)N(Cc1ccc(F)cc1)C2=O	7.6	-3.8

Screens (PubChem)
